# In PubChem BioAssay (Tox21):
# Records with an inconclusive call do not appear. Unmarked numbers belong to inactive results. Active and inactive are the calls of the source. Calls follow the shape of the full dose curve.
# Experiment: qHTS assay for small molecules that induce genotoxicity in human embryonic kidney cells expressing luciferase-tagged ATAD5 - cell viability (AID 651634); also: nearly all actives have a fitted effect of over 25% in size
# Conditions: HEK293T ATAD5-luc cells viability, CellTiter-Fluor, 15.5 h; series mostly up to 83.3 µM; activity, negative = cytotoxicity: at the top concentration
# Procedure, shortened: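 15.5 hr compound or vehicle exposure of HEK293T cells expressing luciferase-tagged ATAD5 at 37C; live-cell protease activity is read by fluorescence after 30 min of CellTiter-Fluor.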
# % is scaled to controls: 0 for no effect and ±100 for the full control effect.
Structure (SMILES),"activity, negative = cytotoxicity",Potency
O=C(O)Cc1cn(-c2ccccc2)nc1-c1ccc(Cl)cc1,-0.698%,–
CCCCCCOC(=O)CC,12%,–
O=C(O)c1cc(Cl)cc([N+](=O)[O-])c1Cl,21.7%,–
Nc1nnc(-c2cccc(Cl)c2Cl)c(N)n1,16.2%,–
CC(C(=O)O)c1ccc2c(c1)CC(=O)c1ccccc1S2 (centres undefined),-8.26%,–
COCCOC(=O)C1=C(C)NC(C)=C(C(=O)OC(C)C)C1c1cccc([N+](=O)[O-])c1 (centres undefined),3.51%,–
COc1ccc(-c2cc(=O)c3c(O)cc(O[C@@H]4O[C@H](CO[C@@H]5O[C@@H](C)[C@H](O)[C@@H](O)[C@H]5O)[C@@H](O)[C@H](O)[C@H]4O)cc3o2)cc1O,-1.95%,–
CC(=O)NCc1c(I)c(NC(C)=O)c(I)c(C(=O)O)c1I,5.98%,–
Cc1cccc(C)c1OCC(C)N (centres undefined),-2.9%,–
CC(C)NCC(O)COc1ccc(COCCOC(C)C)cc1 (centres undefined),–,inactive
C[C@@H]1O[C@@H](O[C@@H]2[C@@H](O)[C@H](OCCc3ccc(O)c(O)c3)O[C@H](CO[C@@H]3O[C@H](CO)[C@@H](O)[C@H](O)[C@H]3O)[C@H]2OC(=O)/C=C/c2ccc(O)c(O)c2)[C@H](O)[C@H](O)[C@H]1O,-11.3%,–
CC(=O)/C=C/C1C(C)=CCC(C)C1(C)C (centres undefined),2.27%,–
Brc1ccc(-c2ccccc2)cc1,-5.4%,–
C=C(C)C(=O)OCCNC(C)(C)C,12.5%,–
C=COCCOCCOCCOC=C,16.6%,–
CC(=O)CCCCn1c(=O)c2c(ncn2C)n(C)c1=O,-2.78% [at 39.1 µM],–
FC(F)(F)c1ccccc1-n1ccnc1,12.7%,–
C=Cc1ccccn1,9.99% [at 95.3 µM],–
CC(N)C(=O)OC(C)(C)Cc1ccc(Cl)cc1 (centres undefined),25.1%,–
